This note sets out measurements from PubChem BioAssay AID463173 (ICCB-Longwood Screening Facility, Harvard Medical School, 2010).

About 4,300 (8.3%) of roughly 52,000 compounds were called active. No stated cut-off is given here; in the data, active means survival mostly below about 52% (no sharp cut-off); inactive means mostly above about 56%. Shown is part of a subset that was picked to be rich in actives.

The subject of this experiment is DeltatarO mutant. In words: growth inhibition of S. aureus wild type versus tarO mutant, primary screen, teichoic acid synthesis inhibitors, RN4220, OD600 (AID 463173). The following applies: OD600, 18 h, stronger effect = lower value, screened at 18.75 µg/mL (by protocol).
For the molecule `COc1ccc(CN2CCc3c(c(=O)n4ncc(C(=O)N5CCN(c6ccccc6OC)CC5)c4n3C)C2)cc1`, the survival is 89% (inactive).
As for `COCCCNC(=O)CCCN1C(=O)CCn2nc(-c3cccn3C)cc21`, the figure is 97% (inactive).
For the molecule `COCCCn1c(SCC(=O)NCc2ccccc2)nc2c(sc3ccccc32)c1=O`, the survival is 82% (inactive).
As for `CCc1cccc(C)c1NC(=O)c1cc(C)nc2c1c(C)nn2-c1cccc(Cl)c1C`, the figure is 88% (inactive); as for `O=C(Nc1nnc(S(=O)(=O)N2CCCc3ccccc32)s1)c1cccc(Cl)c1`, 3% (active); as for `CCCCNc1ccc(-c2nc(-c3ccccn3)no2)cc1[N+](=O)[O-]`, 46% (active).
As for `CCC1=Nc2cc(C(=O)N3CCC(C)CC3)ccc2Sc2ccc(C)cc21`, the survival is -4% (active).
To `COc1ccccc1C(=O)n1nc(-c2ccco2)nc1NCc1ccc(Cl)cc1` belongs 54% (inactive).
To `Cc1ccc(NS(=O)(=O)c2ccc3nc(-c4ccccc4)[nH]c3c2)c(Cl)c1` belongs 76% (inactive).
As for `COc1ccc(OC)c(/C=N/c2ncn[nH]2)c1`, the figure is 101% (inactive).
In the case of `CC(=O)c1cc(-c2ccc(F)cc2)n(CC(=O)NCc2ccc(C)cc2)c1C`, the survival was 99% (inactive).
On to `Cc1nc2ccn(Cc3cccs3)c(=O)c2cc1C(=O)NCc1ccc(Cl)cc1`, for which the survival is 49% (inactive).
As for `O=C(CSCc1ccccc1Cl)N1CCN(c2ccc(Cl)cc2)CC1`, the figure is 92% (inactive); as for `COc1cccc(-c2nc3c(C#N)c[nH]n3c2NC2CCC(C)CC2)c1` (stereo not given), 29% (active).
To `O=C(CN1C(=O)C2(SCC(=O)N2c2ccccc2)c2ccccc21)NCCc1ccccc1` (stereo not given) belongs 116% (inactive); to `Cc1ccc(C)c(N2CCN(C(=O)NCc3noc4ccccc34)CC2)c1`, 51% (inactive); to `CC(C)c1ccc(Nc2cc(C(=O)NCCc3ccccc3)c3ccccc3n2)cc1`, 81% (inactive).
With `COc1cccc(CNC(=O)CCC(=O)N2CC(C)Sc3ccccc32)c1` (stereo not given), the survival was 51% (active).
As for `COc1ccc(S(=O)(=O)NCCc2cn3ccsc3n2)cc1`, the figure is 86% (inactive); as for `CCOc1ccc(NC(=O)Cn2cc(C(=O)c3ccc(F)cc3)c(=O)c3cc4c(cc32)OCCO4)cc1`, 65% (inactive).
Turning to `CC(=O)c1cccc(NC(=O)Cn2cnc3c2c(=O)n(C)c(=O)n3C)c1`, the survival was 44% (active).
On to `COc1ccc(OC)c(C(=O)CC2(O)C(=O)N(Cc3ccccc3C)c3ccccc32)c1` (stereo not given), for which the survival is 165% (inactive).
For `O=C(Nc1ccc(F)cc1)[C@H](Cc1ccccc1)N1Cc2ccccc2C1=O`, the survival is 89% (inactive).
As for `CCOC(=O)c1[nH]c(C)c(CCC(=O)Nc2cc(Cl)c(OC)cc2OC)c1C`, the survival is 122% (inactive).
With `CCCOc1ccccc1Cn1c(=O)sc2ccccc21`, the survival is -2% (active).
For the molecule `COc1ccc(C(=O)NCCn2cc(SCc3cc(C)ccc3C)c3ccccc32)cc1`, the survival was 57% (inactive).
As to `CCc1ccc(-n2nc(CO)c(C(=O)NCCOC)n2)cc1`, the survival is 56% (inactive).
As for `COc1ccc(CCNc2nc(SCc3cccc(Cl)c3)nc3ccccc23)cc1OC`, the figure is 94% (inactive); as for `COc1cccc(OCc2nc3ccccc3n2CCOc2ccc(C)cc2)c1`, 36% (active); as for `COc1ccc(-n2nc(C(=O)N3CCN(c4ccccc4OC)CC3)c3c4ccccc4n(C)c3c2=O)cc1Cl`, 123% (inactive).
With `O=C(Nc1ccc(F)c(Cl)c1)C1CCN(c2ncccn2)CC1`, the survival was 63% (inactive).
As for `COc1ccc(CCNc2nc(SCc3cccc(F)c3)nc3ccccc23)cc1OC`, the figure is 85% (inactive).
To `CCOC(=O)c1cc(-c2ccc(OC)cc2)n(CCC(=O)Nc2cccc(C(C)=O)c2)c1C` belongs 64% (inactive); to `COc1ccc(C2=NN(CC(=O)NCCCN(C)c3ccccc3)C(=O)CC2)cc1`, 116% (inactive); to `COC(=O)c1c(NC(=O)c2cccc(OC)c2)sc2c1CCC(C(C)(C)C)C2` (stereo not given), 43% (active).
On to `CCOc1ccc(CN2CCc3nc(Nc4ccc5c(c4)OCCO5)ncc3C2)cc1`, for which the survival is 89% (inactive).
As for `CCC(Sc1nnc(C)n2c1cc1occc12)C(=O)Nc1ccccc1OC` (stereo not given), the figure is 77% (inactive); as for `CCCCNC(=O)c1ccc2c(c1)NC(=O)C(CS(=O)(=O)Cc1ccc(F)cc1Cl)N2` (stereo not given), 74% (inactive); as for `Cc1ccc(-c2nn(CC(=O)NC3CCCC3)c3c2cnc2ccc(F)cc23)cc1C`, 93% (inactive).
With `CCOc1cc(C2c3c(oc4ccccc4c3=O)C(=O)N2c2ccccn2)ccc1O` (stereo not given), the survival was 109% (inactive).
To `O=C(Nc1ccc(NC(=O)c2cc3ccccc3o2)cc1)c1ccccc1` belongs 86% (inactive); to `Cc1cccc(C(=O)NC2=NC(c3ccc(Cl)cc3)CC(=O)N2)c1` (stereo not given), 88% (inactive).
As for `CC(=O)c1ccc(NC(=O)Cn2ncc3c(C)n(Cc4ccc(F)cc4)c(C)c3c2=O)cc1`, the figure is 60% (active); as for `Cc1cccc(OC(=O)c2cc(-c3ccc(C)c(C)c3)on2)c1`, -2% (active).
To `CCN(CC)CC(C)CNC(=O)c1cc(-c2ccc(Br)s2)nc2ccccc12` (stereo not given) belongs 31% (active); to `O=S(=O)(NCCc1nnc2ccc(SCc3cccc(Cl)c3)nn12)c1ccccc1`, 58% (inactive).
Consider `COC(=O)c1ccc(NS(=O)(=O)c2c(C)nc3sccn3c2=O)cc1`, for which the survival was 72% (active).
Regarding `CCOc1ccc(C(=O)NCCSc2c(C)[nH]c3ccccc23)cc1OCC`, the survival was 56% (inactive).
As for `N#Cc1cnc(SCCc2ccccc2)nc1N`, the survival is 81% (inactive).
To `Cc1cc(C)cc(OCC(=O)Nc2c(C(=O)c3ccccc3)oc3ccccc23)c1` belongs 92% (inactive); to `COc1cccc(-n2c(=O)c3c(C)c(C(=O)N(C)C)sc3n(Cc3ccc(F)cc3Cl)c2=O)c1`, 92% (inactive).
To `COc1cccc(C(=O)N2CC(C)OC(C)C2)c1` (stereo not given) belongs 65% (inactive).
As to `Cc1ccc2nc(COc3cccc(NC(=O)Nc4ccc(C)c(Cl)c4)c3)cc(=O)n2c1`, the survival is 25% (active).
For the molecule `CC(C)S(=O)(=O)c1oc(-c2cccs2)nc1S(=O)(=O)c1ccc(F)cc1`, the survival is 9% (active).
To `Cc1cc(=O)c2c(ccc3ccccc32)[nH]1` belongs 91% (inactive).
As for `Brc1cccc(-c2cnn3c(-c4ccccc4)cc(-c4ccccc4)nc23)c1`, the figure is 74% (inactive); as for `COc1cccc(Cn2cc(S(=O)(=O)c3ccc(C)cc3)c(=O)c3cc4c(cc32)OCO4)c1`, 67% (inactive).
To `O=C1CC(c2nc3ccccc3n2CCCCOc2ccccc2)CN1c1ccccc1Cl` (stereo not given) belongs 58% (inactive).
`CCOC(=O)c1ccc(N2C(=O)c3n[nH]c(-c4ccco4)c3C2c2ccc(C(=O)OC)cc2)cc1` (stereo not given): the survival was 89% (inactive).
As for `Cc1ccc(NC(=O)CCNS(=O)(=O)c2ccc3c(c2)CCCC(=O)N3)cc1`, the survival is 77% (inactive).
Regarding `CC(=O)N1c2ccccc2C(=O)C1N1CCN(c2ccc(F)cc2)CC1` (stereo not given), the survival is 94% (inactive).
To `Cc1ccc(Cn2c(=O)c3cccnc3n(CC(=O)Nc3cc(Cl)ccc3C)c2=O)cc1` belongs 85% (inactive); to `Cc1nnc(N2CCN(C(=O)NC(C)C)CC2)c2nn(-c3ccccc3)c(C)c12`, 72% (inactive); to `Cc1ccc(C(=O)NCC(c2ccco2)S(=O)(=O)c2cccs2)cc1C` (stereo not given), 102% (inactive).
On to `COc1ccc2oc(=O)c(C(=O)NCCc3c(C)[nH]c4c(Cl)cccc34)cc2c1`, for which the survival is 62% (inactive).
To `Cn1c(=O)c2c(nc(Oc3ccc(C#N)cc3)n2Cc2ccc(Cl)cc2Cl)n(C)c1=O` belongs 106% (inactive); to `COc1cccc(CCNC(=O)c2c(O)nc3ccccn3c2=O)c1`, 48% (active); to `Cc1noc(NS(=O)(=O)c2ccc(NC(=O)c3ccc(Br)cc3)cc2)c1C`, 74% (inactive).
As for `Cc1ccc(CNC(=O)CN(c2ccc(Cl)cc2Cl)S(=O)(=O)c2ccccc2)cc1`, the figure is 47% (inactive).
To `N#CC1=C(N)SC(N)=C(C#N)C1CCC1CCCCC1` belongs 2% (active); to `O=C(NCc1ccc(Cl)cc1)C(=O)NCC(c1cccnc1)N1CCN(c2ccccc2)CC1` (stereo not given), 47% (inactive); to `COc1ccc2nc(NS(=O)(=O)Cc3ccccc3)sc2c1`, 75% (inactive).
Take `Cn1nc(C(=O)N2CCN(c3ccccc3F)CC2)c2c1-c1ccccc1SC2`: the survival was 32% (active).
To `NC(=O)c1c(NC(=O)c2cc(-c3ccc(F)cc3)on2)sc2c1CCCC2` belongs 62% (inactive); to `Cn1c(SCCC(=O)O)nc2ccccc21`, 83% (inactive); to `COc1cccc2cc(-c3csc(-c4ccc(Cl)cc4)n3)c(=O)oc12`, 99% (inactive).
As for `N#C/C(=C\c1ccc(Cl)cc1Cl)c1nc(-c2cccc(Cl)c2)cs1`, the figure is 79% (inactive); as for `Cc1scc(CN2CCN(c3ccccc3F)CC2)c1C`, 64% (inactive).
For the molecule `CCc1cccc(NC(=O)C2CCCN2S(=O)(=O)c2ccc3c(c2)n(C)c(=O)c(=O)n3C)c1` (stereo not given), the survival was 85% (inactive).
To `Cc1ccc(-c2cn3ccc(C)cc3n2)cc1` belongs 22% (active); to `O=C(Cn1ccn(-c2ccc(F)c(F)c2)c(=O)c1=O)Nc1ccccc1F`, 65% (inactive); to `Nc1nn(-c2ccccc2)nc1C(=O)OCc1ccccc1`, 58% (active).
To `CC(C)(C)OC(=O)N1C(C(=O)O)CSC1c1cccc(Br)c1` (stereo not given) belongs 101% (inactive).
In the case of `O=S(=O)(Nc1ccc2nc(-c3cccc(Cl)c3)oc2c1)c1ccccc1`, the survival is 52% (inactive).
To `O=C(COc1ccccc1Cl)Nc1nc(-c2ccc(F)cc2)ns1` belongs 55% (inactive).
To `Cc1cccc(Oc2nc3c(c(=O)n(C)c(=O)n3C)n2C)c1` belongs 123% (inactive).
As for `CCCC(=O)NC(C)c1nc2ccccc2n1Cc1ccccc1` (stereo not given), the survival is 101% (inactive).
To `Cc1ccc(-n2nc(CO)c(C(=O)NCC(c3ccccc3)c3ccccc3)n2)cc1` belongs 90% (inactive); to `COC(=O)C(C)Sc1ncnc2c1c(-c1ccccc1)cn2-c1ccc(F)cc1` (stereo not given), 76% (inactive); to `CCOC(=O)c1ccccc1NC(=O)CSc1nccn1Cc1ccco1`, 75% (inactive).
